For 14 compounds, growth results are on record in PubChem BioAssay (NCI).

Each structure is given as a SMILES string. The panel holds about 83,000 compounds, 20% with a hit somewhere; the sample as a whole holds those more often.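 Growth was measured after 48 h exposure to one concentration of compound in 96-well plates. Values under 10 count as active.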 Values without a mark were called inactive. Activity calls are given as the source filed them.

The test deals with NCI-H23 lung. The experiment in a line: NCI-60 one-dose screen, 48 h (100 = growth as untreated, 0 = no growth, -100 = all killed). Particulars: 10 µM unless noted.
As for `COc1ccc(/C=C(/C(=O)N2CCCCC2)c2cc(OC)c(OC)c(OC)c2)cc1`, the growth is 36.3%. For `COc1ccc(OC)c(Cn2cc3c(c2)-c2oncc2CC3)c1`, the growth was 28.8%. For the compound `COc1ccc(CN2C(=O)/C(=C\C(=O)c3ccc(OCCN4CCCCC4)cc3)c3ccccc32)cc1`, the growth was 74.5%.

Take `COc1ccc(/C=C2\SC(=O)N(Cc3cc(=O)oc4ccc(OC)cc34)C2=O)cc1`: the growth is 71.6%. Turning to `O=c1oc2ccc3ccccc3c2cc1-c1ccnc2[nH]c(=S)[nH]c(=O)c12`, the growth is 94.7%. For `O=C(O)c1occ(Cl)c1Cl` the value was 112%. Turning to `COc1ccc(Cn2cc3c(c2-c2ccccc2)CCc2cnoc2-3)cc1OC`, the growth was 26.3%.

Consider `CCCCN(CCCC)CC(O)CN(CC)CC` (centres undefined), for which the growth was 99.6%. Turning to `O=C(/C=C/c1c[nH]c2ccccc12)c1cc2ccccc2o1`, the growth is 97.2%. `COc1ccc2sc(-n3nc4nc5n(c(=O)c4c3N)-c3ccccc3Sc3ccccc3-5)nc2c1`: the growth is 79.2%.

`CCOC(=O)NNc1[nH]c(-c2ccc(OC)cc2)cc1C#N`: the growth was 88.9%. For `COc1ccc(-c2cn3ccnc3c(-c3ccc4ncn(C5CCCCC5)c4c3)n2)cc1`, the growth is 37.9%. In the case of `CCOC(=O)C1=NN(c2ccccc2)C2=NC(=O)/C(=C\c3cn(-c4ccccc4)nc3-c3cc4ccccc4o3)C(=O)N12`, the growth was 95.4%. For `O=C(/C=C1\C(=O)N(Cc2ccc([N+](=O)[O-])cc2)c2ccccc21)c1ccc(OCCN2CCCCC2)cc1`, the growth is -10.4% (active).
